# Only some compounds are listed: those with a hit (about 3.2% of all), similar ones and a draw of the others.
# TMEM16A inh: inhibitors of mouse TMEM16A calcium-activated chloride channel. normalized B-score (activity score, 25-100; higher = stronger inhibition) at 10 µM. AID 588511. Q8BHY3. HEK293 TMEM16A/YFP iodide influx fluorescence, ionomycin. actives 1.2% (n = 310,000);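 active = ratio plate-corrected score three or more library SD toward inhibition, starting fluorescence score within five deviations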;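 note: score derived from kinetic fluorescence span divided by baseline fluorescence per well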
# Rce1 inh: yeast Ras-converting enzyme inhibition | yeast membranes, quenched prenylated peptide cleavage fluorescence | calls only | actives 0.27% (n = 290,000) | AID 2563;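 active = fall in fluorescence gain of 50% or more versus controls, with final raw signal at or below 3038400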
# TMEM16A act: activators or potentiators of mouse TMEM16A chloride channel; B-score at 10 µM; HEK293 TMEM16A/YFP-H148Q/I152L, iodide quench fluorescence; stronger effect = lower value; actives 0.3% (n = 340,000); Q8BHY3; AID 623877;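 active = fluorescence-ratio B-score plate-corrected deviation score at least 3 library SD below zero, with starting fluorescence score within 5 deviations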;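 note: channel opened by trigger with iodide after compound preincubation; score built on the fluorescence ratio of max minus min over baseline; more negative score means more quench and so TMEM16A activation or potentiation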
# Kir21 inh: Kir2.1 (mouse) channel inhibition; P35561; actives 0.85% (n = 310,000); B-score at 10 µM; HEK293-Kir2.1, FluxOR thallium flux fluorescence; stronger effect = lower value;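 active = fluorescence ratio B-score at or below minus 3 SD of library scores, with starting-brightness B-score within 2 SD, cut at about -4.2 in these data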;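 note: channel flux triggered by added potassium and thallium sulfate stimulus; B-score of peak minus minimum fluorescence over baseline after thallium stimulus; more negative B-score means stronger Kir2.1 block with less thallium influx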
# Target sequence (P35561 whole entry, looked up): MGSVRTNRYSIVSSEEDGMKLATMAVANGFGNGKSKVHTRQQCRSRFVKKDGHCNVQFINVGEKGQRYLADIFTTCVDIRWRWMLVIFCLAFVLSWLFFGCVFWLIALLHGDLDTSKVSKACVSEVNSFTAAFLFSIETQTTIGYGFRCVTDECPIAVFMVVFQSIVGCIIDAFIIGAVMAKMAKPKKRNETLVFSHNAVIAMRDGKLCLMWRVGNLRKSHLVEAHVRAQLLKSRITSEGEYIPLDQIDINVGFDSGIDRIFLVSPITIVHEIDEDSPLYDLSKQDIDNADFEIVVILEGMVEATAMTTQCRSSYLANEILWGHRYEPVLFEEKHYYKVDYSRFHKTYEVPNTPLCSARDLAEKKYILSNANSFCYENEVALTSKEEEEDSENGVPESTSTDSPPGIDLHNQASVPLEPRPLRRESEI
# CHT inh: inhibitors of human choline transporter CHT; CHT-expressing cells, membrane potential dye, choline response; stronger effect = lower value; B-score at 10 µM; actives 0.86% (n = 310,000); AID 488975;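 active = B-score over 3 SD under the library average, and starting fluorescence ratio not unusually high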;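 note: choline stimulus applied at its EC90 after an EC20 pre-addition; B-score computed on integrated fluorescence ratio after choline addition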
# CHT allo act: allosteric activators of human choline transporter CHT; actives 0.49% (n = 310,000); CHT-expressing cells, membrane potential dye, choline EC20; stronger effect = higher value; LV-AA mutant CHT in HEK293 cells; Q9GZV3; B-score at 10 µM;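 active = initial fluorescence not abnormally high and integrated response B-score, plate-corrected, over 3 SD above library mean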
# A number is an active result; i = inactive; nt = no result given; + = active, no number.
SMILES,TMEM16A inh,Rce1 inh,TMEM16A act,Kir21 inh,CHT inh,CHT allo act
Cc1ccc(CNS(=O)(=O)c2c(C(=O)N3CCCCC3)c(C)n(C)c2C)o1,i,i,i,i,i,i
COc1cc(OC)cc(-c2c(C#Cc3ccsc3)c3cc(-c4ccc(OC)nc4)ccc3n2C)c1,nt,nt,i,nt,nt,nt
CC1(C)CC(=O)C(CO)=C(c2cccc3ccccc23)C1=O,nt,nt,i,nt,nt,nt
c1coc(CN(Cc2ccco2)c2ncnc3c2oc2ccccc23)c1,100,i,i,i,i,i
CCOC(=O)c1c(-c2ccccc2)c2cc(OC)ccc2n1CCCN(C)C,i,i,i,-7,i,i
COc1cc(CC(=O)OCC(=O)Nc2sccc2C(N)=O)cc(OC)c1OC,100,i,i,i,i,i
CN(C)C(C)(C)C#CCC(c1ccccc1)c1ccccc1,i,i,i,-5,i,i
COc1ccc(NC(=O)NS(=O)(=O)c2ccc(C)cc2)cn1,i,i,-7.5,i,i,i
CC1CCCCN1C(=O)C(=O)c1cn(CC(=O)N2CCCCCC2)c2ccccc12 (stereo not drawn),i,i,i,i,i,i
CN(Cc1ccccc1)c1nc(N)c([N+](=O)[O-])c(NCc2ccccc2)n1,i,i,i,-4.55,i,i
O=[N+]([O-])c1cccc(-c2nnc(-c3ccccc3)o2)c1,i,i,i,i,i,i
O=C(CN(c1ccccc1)S(=O)(=O)c1ccccc1[N+](=O)[O-])Nc1ccccc1C(=O)N1CCOCC1,i,i,i,i,i,i
Cc1ccc(-n2ncc3c(SCC(N)=O)ncnc32)cc1C,nt,i,i,i,nt,nt
COc1ccc(Cl)cc1NC(=O)COC(=O)CCc1cc(OC)c(OC)c(OC)c1,i,i,i,-4.94,i,i
CCOC(=O)Cc1csc(N/N=C\c2ccccc2OC)n1,i,i,i,i,i,i
Cc1ccc(Sc2cc(NCCCO)c([N+](=O)[O-])c3nonc23)cc1,i,i,i,i,i,i
O=C(NN1C(=O)/C(=C\c2ccc(O)c([N+](=O)[O-])c2)SC1=S)c1ccccc1Cl,i,i,-5.5,i,i,i
Cc1ccccc1C(=O)N1CCc2cc(-c3csc(NC(=O)CN4CCCC4)n3)ccc21,25,i,i,i,i,i
COC(=O)c1ccc(Cn2nc(-c3ccc(C)cc3)ccc2=O)cc1,i,i,i,i,i,i
O=Cc1c(N2CCN(CCO)CC2)nc2ccccn2c1=O,i,i,i,i,i,i
CC(C)NCCCCOc1ccccc1-c1ccccc1,i,i,nt,-5.6,i,i
O=C(c1ccc(Br)cc1)c1cc2ccc(O)cc2oc1=O,25,i,i,i,i,i
COc1ccccc1C(=O)O[C@H]1[C@H](Cc2ccccc2)NS(=O)(=O)[C@H]2C[C@@H]3C=C[C@]12O3,nt,nt,i,nt,nt,nt
O=c1c2c3c(sc2nc(NCCO)n1-c1ccccc1)CCCC3,i,i,i,i,i,i
CCN(CC)CCn1c2ccccc2c2cnc(N=CN(C)C)c(C#N)c21,i,+,i,i,i,i
SMILES,TMEM16A inh,Rce1 inh,TMEM16A act,Kir21 inh,CHT inh,CHT allo act
CCOC(=O)c1cc([N+](=O)[O-])sc1NC(=O)c1ccc(S(=O)(=O)N2CC3(C)CC2CC(C)(C)C3)cc1 (stereo not drawn),i,i,-25.6,i,i,i
COc1cc(OC)cc(C(=O)NCCC(=O)NCCc2ccc(OC)c(OC)c2)c1,i,i,i,i,i,i
S=C(NCCC(c1ccccc1)c1ccccc1)Nc1ccccc1Cl,i,i,i,i,i,i
C/C(=N\N1CCN(c2ccc(Cl)cc2)CC1)c1cccc([N+](=O)[O-])c1,25,i,i,i,i,i
O=C(COC(=O)CNC(=O)c1ccccc1)NCCNC(=O)COC(=O)CNC(=O)c1ccccc1,nt,nt,i,nt,nt,nt
CC1CC(C)(C)N(C(=O)CSc2ccc(-c3ccc(F)cc3)nn2)c2ccccc21 (stereo not drawn),100,i,i,i,i,i
O=C(NC(=S)Nc1ccccc1N1CCCC1)c1ccco1,i,i,-6.9,i,i,i
CCC(c1nnc(SCC(=O)NC2CCCCC2)n1Cc1ccccc1)N(C)C (stereo not drawn),i,i,i,i,i,i
O=C(COC(=O)C1(c2ccccc2F)CCCC1)NCc1ccc2c(c1)OCO2,i,i,i,i,i,i
COC(=O)CSc1nc(N)c2c3c(sc2n1)C(c1ccccc1)SC(c1ccccc1)C3 (stereo not drawn),i,+,i,i,i,i
CNc1nc(SCC(=O)Nc2ccc(Cl)c(Cl)c2)nc(N2CCOCC2)n1,i,i,i,i,i,i
O=C(Nc1cc([N+](=O)[O-])ccc1N1CCCC1)c1ccccc1,i,i,i,i,i,i
CCN(CC)CCCNC(=O)c1cc2c(-c3cccc(OC)c3)nn(C)c2s1,i,+,i,i,i,i
O=C(Nc1ccccc1Sc1ccccc1)C1CCCO1 (stereo not drawn),i,i,i,-4.8,i,i
OC(CNC1CCCc2ccccc21)COc1ccc2ccccc2c1 (stereo not drawn),i,i,i,-10,i,i
CCn1cc(CNC(=O)C2CCC(=O)N(C3CCCCCC3)C2)cn1 (stereo not drawn),i,i,i,i,i,i
CC1(c2ccccc2)NC(=O)N(CC(=O)NNC(=O)c2cccc(Cl)c2)C1=O (stereo not drawn),nt,nt,i,nt,nt,nt
CC1=CC(=O)c2ccccc2C1=O,i,i,i,i,i,i
CCOC(=O)c1cc2c(=O)n3cccc(C)c3nc2n(CC(C)C)c1=NC(=O)c1ccco1,i,+,i,i,i,i
O=C(Nc1ccccc1)c1ccc(NCCc2ccccc2)c([N+](=O)[O-])c1,i,i,i,i,i,i
CCC1=Nc2ccccc2-c2nnc(SC)nc2O1,i,i,i,i,i,i
O=C(CCn1c(=S)oc2ccccc21)NCCC1=CCCCC1,i,i,i,i,i,i
CCc1ccc(/C=C2/SC(=S)N(CCCC(=O)Nc3ccccc3C(=O)O)C2=O)cc1,100,i,i,i,-7.5,i
O=C(CNC(=O)c1ccccc1Cl)NCC(c1cccs1)N1CCOCC1 (stereo not drawn),i,i,i,i,i,i
COC(=O)C1(Cc2cc(-c3ccc(OC)cc3OC)no2)CCN(C(=O)OC(C)(C)C)CC1,25,i,i,i,i,i
SMILES,TMEM16A inh,Rce1 inh,TMEM16A act,Kir21 inh,CHT inh,CHT allo act
Cn1cc(/C=C2\SC(=O)NC2=S)c2ccccc21,i,i,-4.62,i,i,i
Cc1c(CCOC(=O)c2cccc([N+](=O)[O-])c2)sc[n+]1CC(=O)c1ccccc1,i,i,i,i,i,i
COc1ccc(CNC(=O)c2ccc(N3CCOCC3)c([N+](=O)[O-])c2)cc1,i,i,i,-4.88,i,i
CN(C)c1cccc(C(=O)NNC(=S)NC2CCCC2)c1,i,i,i,i,i,i
CCNC(=O)COC(=O)c1cc(S(=O)(=O)N2CCCc3ccccc32)ccc1Cl,i,i,i,-4.39,i,i
COc1ccc2[nH]c3c(=O)n(/N=C/[C@H]4C(C)C=C(C)CC4C)c(=O)[nH]c3c2c1 (stereo partly drawn),i,i,-16,i,i,i
CN(Cc1c(F)cccc1Cl)C(=O)c1ccc2ccccc2n1,i,i,i,i,i,i

# Bioassay records as filed in PubChem.
